Test results taken from PubChem BioAssay AID624138 (Broad Institute, 2012).
The campaign covered roughly 17,000 compounds. About 35 (0.2%) were called active.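 The calls were made as follows: active = compounds whose four printed spots each show fluorescence over background unusually high for their array block, chance value under 7%; inactive = the rest.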 What follows is part of a selection rich in actives, with near analogues and random picks from the rest.

What follows are compounds tested against Signal transducer and activator of transcription 3 (Homo sapiens) (UniProt P40763) (assay: STAT3 binders, primary screen, biochemical, small molecule microarray, single point, set 2 (AID 624138)). Conditions: His-STAT3 binding, anti-His fluorescence.
Chain of Signal transducer and activator of transcription 3 (Homo sapiens) (P40763 whole entry, looked up): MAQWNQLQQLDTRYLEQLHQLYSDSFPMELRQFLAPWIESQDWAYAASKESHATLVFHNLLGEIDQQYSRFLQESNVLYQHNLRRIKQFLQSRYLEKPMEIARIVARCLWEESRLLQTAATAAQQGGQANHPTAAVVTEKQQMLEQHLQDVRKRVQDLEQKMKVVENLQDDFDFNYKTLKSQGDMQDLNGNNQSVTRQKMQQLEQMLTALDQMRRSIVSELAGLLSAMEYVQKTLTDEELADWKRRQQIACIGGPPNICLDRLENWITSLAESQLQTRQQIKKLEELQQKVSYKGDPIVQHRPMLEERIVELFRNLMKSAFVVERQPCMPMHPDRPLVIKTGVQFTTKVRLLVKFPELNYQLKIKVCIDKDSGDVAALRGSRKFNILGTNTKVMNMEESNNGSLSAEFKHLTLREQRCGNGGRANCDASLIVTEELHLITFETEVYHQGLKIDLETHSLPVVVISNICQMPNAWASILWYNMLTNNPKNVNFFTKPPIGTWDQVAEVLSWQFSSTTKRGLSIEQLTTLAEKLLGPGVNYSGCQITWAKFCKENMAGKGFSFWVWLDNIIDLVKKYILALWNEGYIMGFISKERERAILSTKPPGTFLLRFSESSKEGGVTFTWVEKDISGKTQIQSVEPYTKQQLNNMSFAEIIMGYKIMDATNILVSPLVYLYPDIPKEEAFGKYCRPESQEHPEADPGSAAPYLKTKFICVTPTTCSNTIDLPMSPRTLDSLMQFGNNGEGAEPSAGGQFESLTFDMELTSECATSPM

outcome, inactive:
Cc1noc(C)c1NC(=O)Nc1ccc2c(c1)C(=O)N([C@@H](C)CO)C[C@H](C)[C@H](CN(C)Cc1ccc(C(=O)O)cc1)OCCCC[C@@H](C)O2, C[C@H](CO)N1C[C@H](C)[C@H](CN(C)Cc2ccncc2)Oc2ccc(N(C)C)cc2C1=O, C[C@H]1CN([C@@H](C)CO)C(=O)c2cc(NC(=O)Cn3cnnn3)ccc2O[C@@H]1CN(C)CC1CCCCC1, C[C@H]1CN([C@@H](C)CO)C(=O)Cc2cc(NC(=O)Nc3ccccc3)ccc2O[C@H]1CN(C)Cc1ccncc1, Cc1cc(O)c2c(c1)C(=O)OC2c1c(O)cccc1O (stereo not given), CO[C@H]1O[C@H](CO)[C@@H](OC(=O)Nc2ccccc2-c2ccccc2)[C@H](OC(=O)Nc2ccccc2)[C@H]1OC(=O)Nc1ccccc1, CC(=O)n1cc([C@@H]2C=C(C(=O)N3CCN(Cc4ccc5c(c4)OCO5)CC3)O[C@H](OCc3ccc(CO)cc3)C2)c2ccccc21, Cc1noc(C)c1S(=O)(=O)Nc1ccc2c(c1)C(=O)N([C@@H](C)CO)C[C@@H](C)[C@H](CN(C)C(=O)NC(C)C)OCCCC[C@@H](C)O2, Cc1noc(C)c1NC(=O)Nc1ccc2c(c1)C(=O)N([C@@H](C)CO)C[C@H](C)[C@H](CN(C)S(=O)(=O)c1cn(C)cn1)OCCCC[C@@H](C)O2, C[C@@H]1CN([C@H](C)CO)C(=O)c2cccc(NS(=O)(=O)c3cccs3)c2O[C@@H]1CN(C)C(=O)Nc1cccc2ccccc12, CC(C)NC(=O)Nc1ccc2c(c1)C(=O)N([C@@H](C)CO)C[C@@H](C)[C@H](CN(C)S(=O)(=O)c1ccccc1)OCCCC[C@@H](C)O2, CC(=O)Nc1ccc(NC(=O)CC2C(=O)Nc3ccccc3N2C(C)=O)cc1 (stereo not given), COc1ccc2c(c1)C(=O)CC(c1ccccc1)O2 (stereo not given), Cc1ccc2[nH]c(C)c(CCNC(=O)Nc3ccc(Cl)cc3)c2c1, C[C@@H]1CN([C@H](C)CO)C(=O)c2cccc(NC(=O)C3CCOCC3)c2O[C@H]1CN(C)S(=O)(=O)c1ccc(Cl)cc1, COc1ccc(S(=O)(=O)Nc2ccc3c(c2)CC(=O)N([C@H](C)CO)C[C@H](C)[C@H](CN(C)CC2CC2)O3)cc1, Cc1noc(C)c1S(=O)(=O)N(C)C[C@H]1Oc2c(NC(=O)c3cnccn3)cccc2C(=O)N([C@H](C)CO)C[C@H]1C, C/C(=C/CC[C@@H](CO)[C@H]1CC[C@@]2(C)[C@@H]3CC[C@H]4C(C)(C)[C@@H](O[C@@H]5O[C@H](CO)[C@@H](O)[C@H](O)[C@H]5O)C[C@H](O)[C@@]45C[C@@]35CC[C@]12C)CO, O=C(C1=C[C@@H](c2ccccc2)C[C@@H](OCCCCO)O1)N1CCN(Cc2ccccc2)CC1, C=C1C[C@@H]2COC(=O)[C@]2(Cc2ccc3ccccc3c2)C1, O=C(OC1OC(CO)C(O)C(O)C1O)c1c(O)cc(O)cc1/C=C/c1ccccc1 (stereo not given), COc1ccc(CN(C)C[C@@H]2Oc3ccc(NC(=O)Nc4ccc(OC)cc4)cc3CC(=O)N([C@H](C)CO)C[C@H]2C)cc1, C[C@@H]1CCCCO[C@H](CN(C)C(=O)CCCN(C)C)[C@H](C)CN([C@@H](C)CO)C(=O)c2cc(NS(=O)(=O)c3ccccc3)ccc2O1, C[C@@H]1CCCCO[C@@H](CN(C)C(=O)CCCN(C)C)[C@@H](C)CN([C@H](C)CO)C(=O)c2cc(NC(=O)CCCN(C)C)ccc2O1, CNC[C@H]1Oc2ccc(NC(=O)CCC(F)(F)F)cc2C(=O)N([C@@H](C)CO)C[C@H]1C, CCCCCc1ccc(/C=C/C(=O)Nc2ccccc2C(=O)O)cc1, CC(Sc1nc2ccccc2[nH]1)c1nc2ccccc2[nH]1 (stereo not given), C[C@H]1CCCCO[C@H](CN(C)C)[C@@H](C)CN([C@@H](C)CO)C(=O)c2cc(NC(=O)CCCN(C)C)ccc2O1, COC(=O)CSc1nnc(-c2ccc(Cl)cc2)n1-c1ccc(Br)cc1, C[C@@H]1CN([C@H](C)CO)C(=O)Cc2cc(NC(=O)C3CC3)ccc2O[C@H]1CN(C)Cc1ccc(Cl)c(Cl)c1, COc1ccc(NC(=O)CN(C)S(=O)(=O)c2ccccc2)cc1OC, C#CCN1C(Cc2ccccc2)C(=O)O[C@H](C2CCCCC2)[C@@H]1/C=C/C1CC1 (stereo not given in full), C[C@@H]1CN([C@H](C)CO)C(=O)Cc2cc(N(C)C)ccc2O[C@@H]1CN(C)Cc1ccccc1, C[C@H]1CN([C@@H](C)CO)C(=O)c2cccc(NC(=O)C3CCOCC3)c2O[C@@H]1CN(C)C, CC1(C)CC(=O)c2ccc(O)cc2O1, C[C@@H]1CN([C@@H](C)CO)C(=O)CCCn2cc(nn2)CO[C@H]1CN(C)C(=O)Nc1ccc(N2CCCCC2)cc1, Cc1noc(C)c1S(=O)(=O)N(C)C[C@H]1Oc2ccc(NC(=O)Cc3ccccc3)cc2CC(=O)N([C@@H](C)CO)C[C@H]1C, COc1ccccc1NC(=O)CNC(=O)c1ccc(C)cc1, CC(C)NC(=O)Nc1ccc2c(c1)C(=O)N([C@H](C)CO)C[C@H](C)[C@@H](CN(C)C)OCCCC[C@H](C)O2, CCn1c(SCC(=O)Nc2sc3c(c2C#N)CCCC3)nnc1-c1ccccc1O
